In the library only some 0.41% were active in any assay of this set; here they are far more common.
LDHA block: LDHA (human) enzyme inhibition | 480,000 compounds, 0.15% hits | AID 1347041 | activity change, % (values are at about 110 or 230 µM) | purified LDHA, NADH/diaphorase-resazurin fluorescence; active compounds read low; in the data active = activity change below about -30%; inconclusive = mostly about -25% to -30%;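 note: plate controls were DMSO wells for no effect and wells without enzyme for full effect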
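Remaining NADH was detected by diaphorase (0.133 mg/mL) converting 37 µM resazurin to fluorescent resorufin, read at 0 and 20 minutes. The preceding 5-minute room-temperature reaction used 2 nM LDHA, 0.2 mM sodium pyruvate and 0.06 mM NADH at pH 7.4.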
TRPV1 ag: activates the human vanilloid receptor TRPV1 | Q8NER1 | TRPV1-expressing cells, Fluo-8 calcium influx, agonist mode | activation, % at 8.33 µM | 320,000 compounds, 0.19% hits | AID 540275; in the data active = activation above about 80%; inconclusive = between about 30% and that limit; note: 0% is about no effect
Target sequence (Q8NER1 whole entry, looked up): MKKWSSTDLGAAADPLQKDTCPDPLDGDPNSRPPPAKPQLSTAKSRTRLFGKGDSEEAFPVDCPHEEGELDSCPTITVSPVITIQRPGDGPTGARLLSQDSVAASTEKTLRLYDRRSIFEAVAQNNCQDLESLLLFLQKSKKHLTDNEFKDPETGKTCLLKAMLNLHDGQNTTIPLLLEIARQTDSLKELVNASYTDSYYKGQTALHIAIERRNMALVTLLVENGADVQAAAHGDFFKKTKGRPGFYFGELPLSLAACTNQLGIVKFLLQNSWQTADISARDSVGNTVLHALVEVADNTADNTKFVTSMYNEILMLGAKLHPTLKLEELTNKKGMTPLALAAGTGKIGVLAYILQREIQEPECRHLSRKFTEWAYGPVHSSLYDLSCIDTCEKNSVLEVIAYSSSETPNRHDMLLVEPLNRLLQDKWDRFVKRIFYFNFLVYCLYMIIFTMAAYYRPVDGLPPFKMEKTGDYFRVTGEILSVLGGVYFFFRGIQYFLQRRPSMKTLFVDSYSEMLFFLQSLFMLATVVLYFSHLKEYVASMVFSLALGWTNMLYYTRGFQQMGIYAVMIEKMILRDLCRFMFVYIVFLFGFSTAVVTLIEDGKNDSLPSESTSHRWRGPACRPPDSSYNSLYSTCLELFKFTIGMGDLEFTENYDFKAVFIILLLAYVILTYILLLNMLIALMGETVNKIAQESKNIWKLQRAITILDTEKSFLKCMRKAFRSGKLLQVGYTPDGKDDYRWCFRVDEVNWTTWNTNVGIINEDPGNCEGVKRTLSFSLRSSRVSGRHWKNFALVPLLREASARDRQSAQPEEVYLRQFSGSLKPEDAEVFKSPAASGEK
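TRPV1-expressing cells were cultured overnight at 35.5C and loaded with Fluo-8 calcium dye for 40 to 90 min at room temperature. After a 10 s baseline, compound was added and calcium influx was read kinetically for 3 min (ex 480/em 520 nm).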
TRPV1 potentiator: potentiators of human vanilloid receptor 1 (TRPV1). 320,000 compounds, 0.02% hits. potentiation, % at 8.33 µM. Q8NER1. AID 540277. TRPV1-expressing cells, Fluo-8 calcium influx, capsaicin EC20 potentiation; in the data active = potentiation above about 80%; inconclusive = between about 30% and that limit; note: 0% is about no effect
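Fluo-8 calcium influx in TRPV1-expressing cells, kinetic read (ex 480/em 520 nm). Compound added and read 3 min for agonist activity, followed by capsaicin at EC20 final and 2 min further read for enhancement.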
TRPML1 ag: activates the human TRPML1 channel. Q9GZU1. TRPML1-expressing cells, Ca2+ dye fluorescence, FDSS. activation, % (concentration not given with the values). 410,000 compounds, 0.12% hits; in the data active = activation above about 50%; inconclusive = mostly about 30% to 49%; note: 0% is about no effect
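Agonist activity was taken from a 110 s kinetic Ca2+ dye read on the FDSS after pinning compounds onto TRPML1-DL cells. The cells were seeded at 1,500/well with Tet inducer, incubated about 16 h, then dye-loaded at room temperature.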
TRPML1 blocker: inhibitors of human TRPML1 channel. TRPML1-inducible cells, Ca2+ dye fluorescence, FDSS; active compounds read low; inhibition of EC80 agonist-evoked calcium signal. activity change, negative = inhibition, % (no concentration beside the values). 390,000 compounds, 0.02% hits. AID 624415; in the data active = activity change below about -50%; inconclusive = between about -30% and that limit;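 note: stimulus is agonist 54-4 at its EC80 concentration; % is set by controls: 0 for no effect and ±100 for the full control effect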
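Calcium fluorescence in TRPML1-DL cells induced overnight with Tet: a 110 s read after compound pin addition, then a 110 s antagonist read after challenge with 54-4 at 4 uM final (EC80).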
* hit, by the source's call; u = inconclusive; x = no result shown; ! = not active in a repeat.

SMILES | LDHA block | TRPV1 ag | TRPV1 potentiator | TRPML1 ag | TRPML1 blocker
CCCCN(CCCC)S(=O)(=O)c1ccc(C(=O)Nc2sc3c(c2C(N)=O)CCN(CC)C3)cc1 | 4.6 | x | x | 3.2 | -18.5
CCCC(=O)N(c1ccc2oc3c(c2c1)CCCC3)S(=O)(=O)c1ccc(CC)cc1 | -0.8 | x | x | 63.8* | -24.9
CCOc1ccc(C(=O)Nc2cccc(-n3cnnn3)c2)cc1OCC | -9.8 | -1.8 | -9.3 | 0.5 | 6.2
Cc1cc(/C=C2/C(=O)N(C)C(=S)N2C)ccc1N1CCCC1 | 0.0 | 20.4 | 15.8 | u | -6.7
CCc1ccc(NC(=O)c2ccc(S(=O)(=O)NCc3cccnc3)cc2)cc1 | -3.9 | 87.2* | -31.1 | 1.1 | -4.2
Cc1nnc(N2CCN(C(=O)Nc3ccccc3)CC2)c2nn(-c3ccc(Cl)cc3)c(C)c12 | -5.8 | x | x | x | x
CCCCCc1coc2cc(O)ccc2c1=O | -2.6 | x | x | x | x
CC(C)(C)n1nnnc1C(c1ccccc1)N1CCN(c2ncc(C(F)(F)F)cc2Cl)CC1 (stereo not drawn) | -2.1 | x | x | 57.4* | x
O=C(C[C@H]1C(=O)N(C2CCCCC2)C[C@@H]1Cc1ccccc1)Nc1ccccc1 | -4.5 | 85.0* | 9.8 | 0.2 | -14.4
COc1cc(/C=C(\C#N)c2nc3ccccc3n2C)cc(OC)c1O | 3.7 | 25.2 | u | 59.5* | -21.9
CC(=O)Nc1ccc(I)c(C)n1 | -0.3 | x | x | x | x
COc1ccc(CCNC(=S)NCc2ccc(Cl)c(Cl)c2)cc1OC | -11.1 | 81.4* | -1.3 | 1.1 | 17.1
COc1ccc(S(=O)(=O)N2CC3CCCN3c3ccc(C(F)(F)F)cc32)cc1 (stereo not drawn) | -6.1 | -0.9 | u | 80.1* | -7.2
CC#CC(CCCN(C)Cc1ccccc1)(c1ccccc1)c1ccccc1 | 6.6 | x | x | x | x
O=c1[nH]c(Nc2ccccc2Cl)nc2nccc(-c3ccco3)c12 | 0.5 | x | x | x | x
Cc1ccccc1CNC(=O)CCNS(=O)(=O)c1c(C)[nH]c(C)c1C(=O)N1CCCCC1 | -12.1 | x | x | x | x
COc1ccc(/C=N/NC(=O)c2ccc3c(c2)OCO3)c(C(=O)O)c1OC | -1.2 | 80.1* | -7.8 | -0.3 | -1.6
CN(CC(=O)Nc1c(Cl)cccc1Cl)C(=O)c1cccc(-n2cccc2)c1 | -37.1*! | 0.8 | u | -0.4 | 4.6
Cc1cccc(C)c1OCCCOc1ccccc1/C=N/NC(=O)c1cccc(Cl)c1 | 2.8 | x | x | x | x
Cc1ccc(NC(=O)C(Sc2ccccc2)c2ccccc2)c(C)c1 (stereo not drawn) | -0.7 | x | x | x | x
Cc1ccc(S(=O)(=O)N2C[C@H]3C(=O)C[C@@H](c4ccccc4)N(S(=O)(=O)c4ccc(C)cc4)[C@H]3C[C@H]2c2cccc3ccccc23)cc1 | -5.7 | x | x | 56.5* | -2.4
Cc1nn2c(C(F)F)cc(-c3ccc(F)cc3)nc2c1Br | 6.9 | x | x | x | x
N#Cc1c(-c2ccc(F)cc2)cc(-c2ccccc2)nc1SCC(=O)NCC(=O)O | -79.6* | x | x | 3.1 | -10.4
O=C(CN1CCN(C(=O)c2cc3ccccc3[nH]2)CC1)N1CCCCCC1 | 5.7 | x | x | x | x
CCOCCC(=O)NCc1ccc(OC)cc1 | -0.2 | x | x | x | x
SMILES | LDHA block | TRPV1 ag | TRPV1 potentiator | TRPML1 ag | TRPML1 blocker
CC(C)(C)NC(=O)c1cccc(NC(=O)c2ccc3c(c2)C(=O)N(C(C)(C)C)C3=O)c1 | -8.6 | -4.5 | -3.2 | 1.6 | 10.4
COc1ccc(C2=NN(C(=O)Cn3cnc4sccc4c3=O)C(c3ccco3)C2)cc1 (stereo not drawn) | 7.2 | x | x | x | x
CCc1nc(Nc2ccc3c(c2)OCCO3)c2oc3ccccc3c2n1 | -0.9 | 89.5* | -5.8 | 1.8 | -0.4
O=C(O)c1ccc(N/N=C/c2ccnc3ccccc23)cc1 | -36.6* | -4.7 | 1.6 | 0.1 | -13.9
c1ccc2c(c1)oc1c(Nc3ccc4c(c3)OCCO4)ncnc12 | -3.3 | 82.9* | 1.7 | 3.3 | 14.0
Cn1ccnc1C(NC(=O)c1nn(C)c(=O)c2ccccc12)c1ccc(F)cc1 (stereo not drawn) | 2.6 | x | x | x | x
O=C(Nc1oc2ccccc2c(=O)c1-c1ccc2c(c1)OCO2)c1ccccc1 | -36.1* | x | x | x | x
Cc1cccc(C(=O)O)c1NC(=O)c1ccco1 | -8.0 | x | x | x | x
O=C(CSc1nccn2nc(-c3cccc4ccccc34)cc12)NCCc1ccccc1 | 2.5 | x | x | x | x
Cc1ccc(C(=O)NNC(=O)CNS(=O)(=O)/C=C/c2ccccc2)cc1 | -6.2 | x | x | x | x
O=C(CN1CCN(C(=O)c2ccco2)CC1)Nc1c2c(nc3c1CCC3)CCCC2 | -34.6* | 7.1 | -12.7 | 1.1 | -19.6
COc1ccc(C(=O)Oc2ccc3c(C)cc(=O)oc3c2C(C)=O)cc1 | -1.0 | 1.0 | -1.8 | -0.3 | -16.5
Cc1cc(C)c(O)c(-c2n[nH]c3c2C(c2ccc(Cl)c(Cl)c2)N(CCCO)C3=O)c1 (stereo not drawn) | 0.6 | x | x | x | x
Cc1ccc(S(=O)(=O)N=Nc2c(O)[nH]c3ccccc23)cc1C | -36.1* | -0.9 | 0.8 | 2.0 | -24.0
CCCC(C)NC(=O)Nc1cc(C(=O)NC2CC2)ccc1C (stereo not drawn) | -33.6* | x | x | x | x
NC(=O)c1cc2ccc(O)cc2oc1=NCc1ccccc1 | -0.6 | 22.2 | 1.1 | 59.2* | -14.9
CCNc1nc(C)nc2c1oc1ccccc12 | 1.6 | u | -11.3 | 0.0 | 26.9
Cc1ccc2oc(C(=O)Nc3cccc4cccnc34)c(C)c2c1 | 2.6 | x | x | x | x
COc1cccc(C(=O)Nc2ccc3oc(-c4ccc(F)cc4)cc(=O)c3c2)c1 | -35.3* | x | x | x | x
Cc1ccc(-c2[nH]c3ccccc3c2C=O)cc1C | 22.5 | x | x | x | x
CC(C)(C)c1ccc(-c2nc(SCC(=O)Nc3ccc(Cl)cc3)[nH]c(=O)c2C#N)cc1 | -30.7* | 6.6 | 17.3 | 1.8 | -10.5
CCCCCCC[n+]1ccc(/C=C/c2c(C)[nH]c3ccccc23)cc1 | x | x | x | 57.1* | x
CCN(CC)CC(=O)Nc1cc(N(C)C)nc2ccccc12 | -33.3* | 1.8 | -0.6 | 0.5 | 37.3
O=C(CSc1ccc(Br)cc1)N1CCOCC1 | -8.6 | 80.0* | -31.0 | 0.2 | 4.2
O=C(CSc1nc(-c2cccs2)nc2ccccc12)NCc1ccco1 | 1.2 | x | x | x | x
SMILES | LDHA block | TRPV1 ag | TRPV1 potentiator | TRPML1 ag | TRPML1 blocker
Cc1ccc(S(=O)(=O)N2C[C@H]3C(=O)C[C@@H](c4ccccc4)N(S(=O)(=O)c4cccc(C)c4)[C@H]3C[C@H]2c2ccccc2)cc1 | -1.0 | x | x | 3.4 | -22.4
CC(C)(C)c1ccc(/C=N/OCC(=O)NCc2ccc(F)cc2)cc1 | 1.0 | 91.6* | 1.4 | 3.3 | -3.5
Cc1nn(C(=O)C2CCCN2S(=O)(=O)c2ccc(F)cc2)c(C)c1Sc1ccccc1 (stereo not drawn) | -34.4* | x | x | x | x
Cc1ccc2c(=O)cc(C(=O)NCc3ccc4c(c3)OCO4)oc2c1C | 7.1 | x | x | x | x
Cc1cc2oc(C(=O)Nc3cccnc3)c(C)c2cc1C | -5.6 | 85.0* | 0.2 | -0.3 | 13.6
CC(C)CC(c1nnnn1C(C)C)N1CCN(C(=O)c2ccco2)CC1 (stereo not drawn) | -6.6 | -2.2 | 6.3 | 0.4 | -3.7
COc1ccc(CN2CCN(C(C)C(=O)N(C)Cc3cccc(F)c3)CC2)cc1OC (stereo not drawn) | -34.5* | -0.6 | -13.2 | 1.0 | -15.1
